Tau fluor cs: Counterscreen qHTS for Inhibitors of Tau Fibril Formation, Fluorescence Polarization | tau K18 P301L Alexa594 fluorescence, heparin fibrillization | Potency, µM (top dose mostly 57.7 µM) | 280,000 tested, 0.93% active; also: nearly all actives have a fitted effect of over 55% in size
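Human tau K18 P301L (15 uM unlabeled, 0.24 uM Alexa 594-labeled) in 100 mM sodium acetate pH 7 with 20 uM heparin, 6 hr at 37 C. ThT 30 uM added, 1 hr ambient; Alexa 594 FP and total fluorescence read at 555/632 nm.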
TexasRed fluor: Total Fluorescence Counterscreen for Inhibitors of the Interaction of Thyroid Hormone Receptor and Steroid Receptor Coregulator 2; TRb/SRC2 Texas Red total fluorescence interference; Potency, µM (highest dose often 106 µM); 280,000 tested, 0.29% active; AID 1479, 2009; active = well fitted curve in either direction with a large enough effect; inconclusive = small, poorly fitted or top-dose-only effect
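Human TRβ ligand-binding domain (0.6 uM) and Texas Red SRC2 peptide (20 nM) in Tris buffer with 1 uM T3 and 5% DMSO were incubated with pinned compound for 5 hr at ambient temperature. Total fluorescence was computed as S + 2P (555/632 nm).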
Tau fibril FP: qHTS for Inhibitors of Tau Fibril Formation, Fluorescence Polarization; Microtubule-associated protein tau (Homo sapiens), P10636; K18 P301L tau heparin fibrillization, Alexa594 FP, 6 h; Potency, µM (top dose mostly 57.7 µM), actives largely listed as inhibitors; 280,000 tested, 0.39% active; AID 1468, 2008; also: nearly all actives have a fitted effect of over 55% in size
Target sequence (P10636 561-689 P618L limits assumed): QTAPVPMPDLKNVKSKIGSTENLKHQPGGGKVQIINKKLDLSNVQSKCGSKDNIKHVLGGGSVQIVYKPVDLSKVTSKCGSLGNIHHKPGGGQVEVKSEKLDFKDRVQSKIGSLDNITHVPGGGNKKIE
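Compound effects on tau fibrillization are measured by Alexa 594 fluorescence polarization (ex 555, em 632 nm). K18 P301L tau is used at 15 uM with 0.24 uM labeled tracer, and 20 uM heparin induces aggregation over 6 hr at 37 C.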
TRb SRC2 PPI: qHTS for Inhibitors of the Interaction of Thyroid Hormone Receptor and Steroid Receptor Coregulator 2 | AID 1469, 2008 | 280,000 tested, 0.065% active | Thyroid hormone receptor beta (Homo sapiens), P10828 | TRbeta-SRC2 peptide binding, fluorescence polarization; receptor liganded with 1 µM T3 | Potency, µM (titrated, usually from 106 µM), hits mostly inhibitors; also: nearly all actives have a fitted effect of over 50% in size
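Polarization signal, normalized between peptide-alone and full complex controls, measured compound effects on T3-liganded human TRb LBD (0.6 uM) binding 20 nM Texas Red SRC2 peptide after 5 hr.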
Tau ThT inhib: qHTS for Inhibitors of Tau Fibril Formation, Thioflavin T Binding; Microtubule-associated protein tau (Homo sapiens), P10636; recombinant tau K18 P301L, heparin-induced fibrillization, ThT fluorescence; Potency, µM (top dose mostly 57.4 µM), most hits filed as inhibitors; 270,000 tested, 2.1% active; AID 1460, 2008; also: nearly all actives have a fitted effect of over 55% in size
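Using a mix of unlabeled (15 uM) and Alexa 594-labeled (0.24 uM) tau K18 P301L, heparin-triggered fibrillization over 6 hr at 37 C was scored by ThT fluorescence.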
Of the large screens only hits and unclear results are named; the others gave an inactive call; ! = not confirmed by another sample; [ ] = remark or other dose. This is a sample that favours compounds with a hit; in the whole collection about 3.1% have one here. Unless noted, calls follow the shape of the dose curve; as a rule, active = well fitted curve in the direction sought with a large enough effect; inconclusive = small, poorly fitted or top-dose-only effect, or another doubt; inactive = no such curve, though single readings can be large; an effect the other way counts as inactive or inconclusive.

Cc1[nH][nH]c(=O)c1C(c1ccc(-c2ccc(C(=O)O)cc2)o1)c1c(C)[nH][nH]c1=O	Tau fibril FP inconclusive, Tau ThT inhib 11µM
CCCCC1=CC2=C(OC(C)=O)C(=O)C(C)(OC(=O)C3CCCC3)C(=O)C2=CO1 (stereo not given)	Tau fluor cs inconclusive, Tau fibril FP inconclusive, Tau ThT inhib 28µM
O=C(NC1CCCC1)c1sc(=S)n2c1[nH]c(=O)c1ccccc12	Tau fluor cs inconclusive, Tau ThT inhib 16µM
Nc1ccc(S(=O)(=O)O)cc1	none (no result: Tau fluor cs, Tau fibril FP, Tau ThT inhib)
CC(C)OCCCN1C(=O)c2[nH]nc(-c3ccccc3O)c2C1c1cccc(OCc2ccccc2)c1 (stereo not given)	Tau fibril FP inconclusive
COc1cccc(-c2nc(NCC3CCCO3)c3ccccc3n2)c1O (stereo not given)	Tau fluor cs 20µM[quencher], Tau ThT inhib inconclusive
CC(C)(C)C(=O)C(Cl)C(=O)Nc1ccccc1 (stereo not given)	Tau fibril FP inconclusive, Tau ThT inhib 7.1µM
O=C1[C@H]2[C@H]3[C@H](O)[C@H](O)C/C(=N/OCc4ccccc4)[C@@H]3CC[C@@H]2C(=O)N1C1CCCCC1	none
COc1ccccc1CNc1ncncc1-c1ccc(N(C)C)cc1	none
Cc1ccc2[nH]cc(C(c3ccccc3)c3cccs3)c2c1 (stereo not given)	Tau fluor cs 7.9µM[quencher], Tau fibril FP inconclusive, Tau ThT inhib inconclusive
O=C(CSc1nnc(SCc2ccccc2)s1)N/N=C/C=C/c1ccco1	TexasRed fluor inconclusive, Tau fibril FP inconclusive, Tau ThT inhib inconclusive
Cc1ccc(N=Cc2cc(Cc3ccccc3Cl)cc([N+](=O)[O-])c2O)c(O)c1	Tau fluor cs inconclusive, TexasRed fluor inconclusive, Tau fibril FP inconclusive, Tau ThT inhib 7.9µM
CCOc1ccccc1NC(=O)C1CCN(S(=O)(=O)c2c(C)noc2/C=C/c2ccco2)CC1	none
COc1ccc(-c2csc(/C(C#N)=C\c3ccc(OC)c([N+](=O)[O-])c3)n2)cc1	Tau ThT inhib inconclusive
O=C(O)CCNS(=O)(=O)c1ccc2ccccc2c1	none
CC1(OC(=O)C2CCCC2)C(=O)C=C2C=C(c3ccsc3)N(Cc3ccccc3)C=C2C1=O (stereo not given)	Tau fibril FP inconclusive, Tau ThT inhib 10µM!
O=C1C[C@H](c2ccc3ccccc3c2)N1S(=O)(=O)c1ccccc1[N+](=O)[O-]	none (no result: Tau fluor cs, Tau fibril FP, Tau ThT inhib)
Cc1ccc(C(=O)NN2C(=O)/C(=C/c3cccn3C)SC2=S)cc1	Tau fluor cs inconclusive, Tau ThT inhib 5µM
Cc1nc(N)sc1-c1csc(NCc2ccccc2)n1	Tau fluor cs inconclusive, Tau fibril FP inconclusive, Tau ThT inhib 20µM
Cc1ccnc(SCC(=O)c2cccc([N+](=O)[O-])c2)n1	none
N#CCCn1nc(-c2ccc(Br)cc2)cc1Nc1ccccc1NC(=O)C(F)(F)F	Tau fluor cs 20µM[quencher], Tau ThT inhib inconclusive
COC(=O)C[C@@H]1O[C@H]1[C@H](C)[C@@H](OC)C(C)C	Tau ThT inhib inconclusive
CC1=NN(CCC#N)C(=O)/C1=C/c1ccc(N(C)C)cc1	Tau ThT inhib 25µM
CC1(OC(=O)C2CCCC2)C(=O)C=C2C=C(c3ccsc3)N(CCc3ccccn3)C=C2C1=O (stereo not given)	Tau fibril FP inconclusive, Tau ThT inhib 4µM
C=C[C@@H](C1=CC(=O)C(OC)=C(OC)C1=O)c1ccccc1	Tau fluor cs inconclusive, Tau fibril FP inconclusive, Tau ThT inhib 28.2µM
O=C1NC(=O)c2cc(Nc3ccccc3)c(Nc3ccccc3)cc21	Tau fluor cs 14µM[quencher], Tau ThT inhib 14µM
Fc1ccccc1CN1CCCN(C(=S)Nc2cccc(Cl)c2)C1	Tau fluor cs inconclusive, Tau fibril FP 31.6µM
COC(=O)c1ccc(Cn2c(=O)cc(C(F)(F)F)c3c(C)nn(C)c32)cc1	none

Screening results (PubChem)
